A short description of assay [1]: TOX21_p53_BLA_p2_viability: Viability Assessment in the Tox21 HCT-116 p53 Agonism Beta-lactamase Assay, Phase 2 (AID 2283591).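 Further: actives lower the ATP signal meaning cytotoxicity.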 The procedure, abridged: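 Cytotoxicity readout: CellTiter-Glo ATP luminescence, 30 min at room temperature, after the beta-lactamase read. Cells were HCT116 exposed 16 h at 37C to compounds pin-transferred at 217-fold dilution from DMSO stocks.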

Assay [2] deals with Cellular tumor antigen p53 (Homo sapiens) (UniProt P04637). The experiment in a line: TOX21_p53_BLA_p2_ratio: Tox21 HCT-116 p53 Agonism Beta-lactamase Assay, Ratio, Phase 2 (AID 2283592). In short, it runs like this:
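An inducible beta-lactamase reporter in HCT116 cells signals p53 pathway activation. After 16 h chemical exposure at 37C, cells load CCF4-AM substrate for 2 h at room temperature; activity is the cleaved/uncleaved emission ratio relative to DMSO.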

Assay [3] in a line: TOX21_p53_BLA_p3_viability: Viability Assessment in the Tox21 HCT-116 p53 Agonism Beta-lactamase Assay, Phase 3 (AID 2283593).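 Further: cells exposed to compound for 16 h before reading.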 In short, it runs like this: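 Cellular ATP was quantified by CellTiter-Glo luminescence, read after 30 min at room temperature. Beforehand, HCT116 cells (4000/well) received compound 5 h post-seeding, 217-fold diluted from DMSO, then incubated 16 h at 37C.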

Assay [4] addresses Cellular tumor antigen p53 (Homo sapiens) (UniProt P04637). The experiment in a line: TOX21_p53_BLA_p3_ratio: Tox21 HCT-116 p53 Agonism Beta-lactamase Assay, Ratio, Phase 3 (AID 2283596). In short, it runs like this:
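HCT116 p53-bla cells (4000/well) given compound in DMSO (217-fold dilution) after 5 h, incubated 16 h at 37C. CCF4-AM substrate 2 h at room temperature; 460/530 nm emission ratio, gain fitted against DMSO.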

Assay [5] in a line: TOX21_p53_BLA_p4_viability: Viability Assessment in the Tox21 HCT-116 p53 Agonism Beta-lactamase Assay, Phase 4 (AID 2283597).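 Further: hits lower the luminescence signal meaning cytotoxicity.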 The procedure, abridged: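 Compound exposure of HCT116 cells lasts 16 h at 37C, 5% CO2, with DMSO stocks diluted 217-fold. Cellular ATP is then quantified by CellTiter-Glo luminescence after 30 min at room temperature.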
For assay [6], the target named is Cellular tumor antigen p53 (Homo sapiens) (UniProt P04637). The experiment in a line: TOX21_p53_BLA_p5_ratio: Tox21 HCT-116 p53 Agonism Beta-lactamase Assay, Ratio, Phase 5 (AID 2283599). The procedure, abridged:
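Beta-lactamase reporter ratio (blue 460 nm over green 530 nm, 405 nm excitation) after 2 h CCF4-AM loading, in HCT-116 cells exposed 16 h at 37 C to compounds pinned at 217-fold dilution. Increases relative to DMSO baseline scored.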

The nature of assay [7]: TOX21_p53_BLA_p5_viability: Viability Assessment in the Tox21 HCT-116 p53 Agonism Beta-lactamase Assay, Phase 5 (AID 2283600). The procedure, abridged:
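Counter-readout for cytotoxicity: ATP-dependent luminescence from CellTiter-Glo, read in the beta-lactamase wells after 30 min at RT, following a 16 h compound exposure at 37C.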

Assay [8] addresses Cellular tumor antigen p53 (Homo sapiens) (UniProt P04637). The experiment in a line: TOX21_p53_BLA_p4_ratio: Tox21 HCT-116 p53 Agonism Beta-lactamase Assay, Ratio, Phase 4 (AID 2283601). In short, it runs like this: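 Signal is the blue/green (460nm/530nm) ratio of cleaved versus uncleaved CCF4-AM substrate, read after 2 h substrate loading. Cells were HCT116 carrying the p53-responsive beta-lactamase reporter, dosed 16 h at 37C, 5% CO2; CellTiter-Glo measured in parallel.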

In assay [9] the target is Norway rat Vesicular Monoamine Transporter (VMAT2), neurotransmitter transporter, Slc18a2 (gene 25549) (UniProt Q01827). Briefly: NVS_TR_rVMAT2: NovaScreen (NVS) Transporter Assay for Norway rat Vesicular Monoamine Transporter (VMAT2), neurotransmitter transporter (AID 2283376).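 Further: actives lower the bound radioligand signal below the DMSO level.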 In short, it runs like this:
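Tissue: rat forebrain extract. Format: competitive radioligand binding, cell-free. Timepoint: 1 h. Readout: filter radiodetection/scintillation. Screen: 25 uM in duplicate, then concentration series for actives. Baseline: DMSO.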

In assay [10] the target is mouse Estrogen Receptor alpha (Era), Esr1 (gene 13982) (UniProt P19785). The experiment in a line: NVS_NR_mERa: NovaScreen (NVS) Nuclear Receptor Binding Assay for mouse Estrogen Receptor alpha (Era) (AID 2283378).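 Further: hit means loss of bound radioligand signal relative to DMSO.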 The procedure, abridged: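 Test chemicals competed against a specific radioligand for binding to cell-free mouse Era. Duplicate wells at 25 uM were read 18 hours later by filter-based radiodetection, with loss of signal against DMSO scored as activity.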

Values joined by “and” are separate entries in the source; they are usually repeats but may differ in a detail not shown here. Identical values can stand only once. Records with an inconclusive call do not appear. Some compounds were tested as several samples or in several runs, with calls that do not always agree. Active and inactive are the calls of the source. How the source made its calls: active means hit-call score of the fitted dose curve at least 0.9, where 1 is the maximum; inconclusive means response in the unintended direction; inactive means score below 0.9.

Sequence of Norway rat Vesicular Monoamine Transporter (VMAT2), neurotransmitter transporter, Slc18a2 (gene 25549) (Q01827 whole entry, looked up): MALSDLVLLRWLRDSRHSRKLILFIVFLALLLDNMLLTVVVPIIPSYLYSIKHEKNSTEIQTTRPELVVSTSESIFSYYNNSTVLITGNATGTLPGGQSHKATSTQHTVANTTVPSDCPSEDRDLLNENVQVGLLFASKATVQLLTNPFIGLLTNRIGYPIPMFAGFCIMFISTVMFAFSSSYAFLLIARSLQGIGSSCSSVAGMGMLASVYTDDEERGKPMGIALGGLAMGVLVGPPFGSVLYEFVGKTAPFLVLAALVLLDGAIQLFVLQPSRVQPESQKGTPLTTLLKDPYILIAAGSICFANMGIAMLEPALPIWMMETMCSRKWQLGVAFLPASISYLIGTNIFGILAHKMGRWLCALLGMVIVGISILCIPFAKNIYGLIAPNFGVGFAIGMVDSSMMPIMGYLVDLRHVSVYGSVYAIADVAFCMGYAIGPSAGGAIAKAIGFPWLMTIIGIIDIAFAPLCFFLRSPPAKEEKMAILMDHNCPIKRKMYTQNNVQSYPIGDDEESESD
Sequence of Cellular tumor antigen p53 (Homo sapiens) (P04637 whole entry, looked up): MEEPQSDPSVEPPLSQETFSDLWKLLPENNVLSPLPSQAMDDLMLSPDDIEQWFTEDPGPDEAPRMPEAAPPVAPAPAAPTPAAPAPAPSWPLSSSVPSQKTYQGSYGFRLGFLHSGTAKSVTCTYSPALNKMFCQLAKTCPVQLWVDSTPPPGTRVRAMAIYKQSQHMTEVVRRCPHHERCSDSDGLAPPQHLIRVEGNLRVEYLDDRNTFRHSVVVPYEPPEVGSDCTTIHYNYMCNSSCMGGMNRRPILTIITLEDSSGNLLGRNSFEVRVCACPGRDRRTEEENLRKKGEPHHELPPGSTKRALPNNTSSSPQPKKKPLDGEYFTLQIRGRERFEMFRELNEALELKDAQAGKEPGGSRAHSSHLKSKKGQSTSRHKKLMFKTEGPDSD
Sequence of mouse Estrogen Receptor alpha (Era), Esr1 (gene 13982) (P19785 whole entry, looked up): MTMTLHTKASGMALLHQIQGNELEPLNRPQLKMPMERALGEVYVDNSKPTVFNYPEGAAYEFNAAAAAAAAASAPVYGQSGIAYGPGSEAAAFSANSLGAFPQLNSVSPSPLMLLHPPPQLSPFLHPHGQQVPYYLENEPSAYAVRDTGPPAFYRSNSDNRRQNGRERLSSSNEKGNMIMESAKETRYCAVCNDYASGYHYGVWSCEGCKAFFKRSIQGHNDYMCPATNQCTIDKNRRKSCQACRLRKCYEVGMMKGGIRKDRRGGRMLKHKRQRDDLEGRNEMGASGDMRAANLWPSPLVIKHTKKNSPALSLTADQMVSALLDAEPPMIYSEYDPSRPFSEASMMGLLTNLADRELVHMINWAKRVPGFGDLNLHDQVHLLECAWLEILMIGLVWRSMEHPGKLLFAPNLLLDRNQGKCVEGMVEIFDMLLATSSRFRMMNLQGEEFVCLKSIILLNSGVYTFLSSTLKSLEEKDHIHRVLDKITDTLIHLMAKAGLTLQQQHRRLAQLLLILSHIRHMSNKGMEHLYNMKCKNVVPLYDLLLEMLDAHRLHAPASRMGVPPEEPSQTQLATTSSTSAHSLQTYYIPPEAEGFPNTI

As a reminder, the AC50 is the concentration at which the activity in the assay is half-maximal. With `CCCCCCCCCCCCCC[P+](CCCCCC)(CCCCCC)CCCCCC`, the AC50 in [1] is 33.6 µM (active) and 20.1 µM (active); in assay [2] it was 59.6 µM (active) and 51.8 µM (active); in assay [3] it was 46.3 µM (active) and 28.9 µM (active); in assay [4] it was 67.4 µM (active) and 50.1 µM (active) and 7.15 µM (active); in assay [5], 34.3 µM (active) and 20.3 µM (active); in assay [6], 59.5 µM (active) and 58.6 µM (active). Moreover, the AC50 is 32.3 µM (active) and 26.6 µM (active) in assay [7]; 66 µM (active) and 48.6 µM (active) in assay [8]. The compound was called inactive in assay [1], in assay [2], in assay [5] and in [6].
In the case of `C#CCN1CC(=O)N(COC(=O)C2C(C=C(C)C)C2(C)C)C1=O` (configuration not stated), the compound was called inactive in assay [1], in assay [2], in [3], in [4] and in assay [5].
As to `Nc1ccc(S(=O)(=O)Nc2nccs2)cc1`, in [9], the compound was called inactive.
On to `N#CC(C#N)=NNc1cccc(Cl)c1`, for which the outcome in [10] and in assay [3] was inactive. Besides, the AC50 in assay [1] is 20.8 µM (active); in assay [2] it was 2.66 µM (active); in assay [4] it was 1.24 µM (active); in assay [5], 6.28 µM (active); in assay [6], 26.7 µM (active); in [7], 46.1 µM (active). Also, in assay [8], the AC50 is 13.8 µM (active).
With `CCCCCCCCCCCCCCCCCC(=O)OCC(CC)CCCC` (configuration not stated), the call in [9] was inactive.
Consider `CCOC(=S)S`, for which the compound was classed as inactive in assay [1], in [2], in assay [3], in assay [4], in assay [5] and in assay [6]. Also, the compound was classed as inactive in assay [7] and in assay [8]. The AC50 in [4] was 86.6 µM (active).
In the case of `O=C1C[C@@H]2OCC=C3CN4CC[C@]56c7ccccc7N1[C@H]5[C@H]2[C@H]3C[C@H]46` (tested in a mixture with another compound), the result in [1], in assay [2], in assay [3], in assay [4], in [5] and in [6] was inactive. In addition, the result in [7] and in assay [8] was inactive. Also, the AC50 in [3] was 41.2 µM (active); in assay [4], 36.6 µM (active).
Turning to `c1ccoc1`, the compound was classed as inactive in assay [1], in assay [2], in assay [3], in [4], in assay [5] and in assay [6]. In assay [7], the compound was called inactive.
Regarding `Oc1ccc(Cl)c(Cl)c1`, the compound was called inactive in assay [1], in [2], in assay [3], in [4], in [5] and in assay [6]. Also, the result in assay [7] was inactive.
`CCCCC(CC)C(=O)O` (configuration not stated): the outcome in assay [9] was inactive.
On to `BrCCCCCCBr`, for which the result in [1], in assay [2], in assay [3] and in assay [4] was inactive.
`FC(F)(F)c1cccc(C2=CCN(CCc3ccc4ccccc4c3)CC2)c1`: the compound was classed as inactive in assay [1], in assay [2], in [3], in assay [4] and in assay [5].
For the compound `O=C(c1ccccc1)c1ccc(O)cc1O`, the call in assay [9] was inactive.
`CC(C)(C)CC(C)(C)c1ccc(OCCOCC[N+](C)(C)Cc2ccccc2)cc1`: the compound was called inactive in [9].
Same read-out and setting: the value for `CCCCCCCCCCCCCCCC[N+](C)(C)CC` was “inactive”.
Regarding `Clc1ccc(Nc2nnc(Cc3ccncc3)c3ccccc23)cc1`, the AC50 in assay [9] was 7.04 µM (active).
With `C1CNCCN1`, the compound was called inactive in assay [9].
As to `[Cl][Sc]([Cl])[Cl]`, in assay [9], the call was inactive.

Values taken from PubChem BioAssay (EPA / NIEHS).
